# Test results taken from PubChem BioAssay (Tox21).
# Inconclusive results are not listed. Entries that show only a call come without a potency. Activity calls are given as the source filed them. Calls follow the shape of the full dose curve.
# Assay: qHTS assay for small molecule agonists of the antioxidant response element (ARE) signaling pathway - cell viability counter screen (AID 743203); also: nearly all actives have a fitted effect of over 55% in size
# Details: ARE-bla HepG2 viability, CellTiter-Glo luminescence, 16 h; series mostly up to 73.3 µM
# Description: National Center for Advancing Translational Sciences [NCATS]
# NIH Chemical Genomics Center [NCGC]
# U.S. Environmental Protection Agency [EPA]
# National Institutes of Environmental Health Sciences [NIEHS]
# National Toxicology Program [NTP]
# U.S. Food and Drug Administration [FDA]
# Oxidative stress has been implicated in the pathogenesis of a variety of diseases ranging from cancer to neurodegeneration. The antioxidant response element (ARE) signaling pathway plays an important role in the amelioration of oxidative stress. The CellSensor ARE-bla HepG2 cell line (Invitrogen) can be used for analyzing the Nrf2/antioxidant response signaling pathway. Nrf2 (NF-E2-related factor 2) and Nrf1 are transcription factors that bind to AREs and activate these genes. The CellSensor ARE-bla Hep G2 cell line contains a beta-lactamase reporter gene under control of the Antioxidant Response Element (ARE) stably integrated into HepG2 cells. The activation of the report gene under culture conditions can be detected by fluorescence intensity. This cell line has been used to screen the Tox21 10K compound library to identify agonists that induce oxidative stress. The cytotoxicity of the Tox21 compound library against the ARE-bla cell line was tested in parallel by measuring the cell viability using CellTiter-Glo assay (Promega, Madison, WI) in the same wells.
# Tox21 Assay Protocol Summary:
# ARE-bla HepG2 cells were dispensed at 2,000 cells/5 ul/well in 1536-well white wall/solid bottom plates using a Multidrop Combi (ThermoFisher Scientific, Waltham, MA) dispenser. After the assay plates were incubated at 37C/5% CO2 for 5 hrs, 23 nL of compounds dissolved in DMSO, positive controls or DMSO only was transferred to the assay plate by a pintool work station (Kalypsys, San Diego, CA). The plates were incubated at 37C/5% CO2 for 16 hrs, followed by addition of 4 ul/well of CellTiter-Glo reagent into the assay plates using a Flying Reagent Dispenser (Aurora Discovery, San Diego, CA). After 30 min incubation at room temperature, the luminescence intensity in the assay plates was measured using a ViewLux (PerkinElmer, Shelton, CT) plate reader.
# Potency is read from the fitted curve at half-maximal effect.
row,SMILES,Potency
1,O=CC=C(c1ccccc1)c1ccccc1,inactive
2,CC(C)n1nc(-c2cc3cc(O)ccc3[nH]2)c2c(N)ncnc21,inactive
3,CN(C)c1ccc(SC#N)cc1,inactive
4,O=C1c2ccccc2Cc2ccccc21,inactive
5,CCCCC(CC)COC(=O)c1ccccc1C(=O)O (stereo not given),inactive
6,OCc1c[nH]c2ccccc12,inactive
7,Cc1onc(-c2ccccc2Cl)c1C(=O)N[C@@H]1C(=O)N2[C@@H]1SC(C)(C)[C@@H]2C(=O)O,inactive
8,CCCCCCCC(=O)[O-].CCCCCCCC(=O)[O-].[Zn+2],inactive
9,N#CC1(c2ccc(F)cc2)CCC(=O)CC1,inactive
10,CC[C@@]1(O)C(=O)OCc2c1cc1n(c2=O)Cc2c-1nc1ccccc1c2/C=N/OC(C)(C)C,0.335 µM (active)
11,O=C(O)c1c(Cl)cccc1Cl,inactive
12,N/C(=N\N=C\c1ccc(Cl)cc1)N/N=C/c1ccc(Cl)cc1,29.8 µM (active)
13,COc1cc(/C=C/C(=O)O[C@H]2CC[C@]34C[C@]35CC[C@]3(C)[C@@H]([C@H](C)CCC=C(C)C)CC[C@@]3(C)[C@@H]5CC[C@H]4C2(C)C)ccc1O,inactive
14,CCC(CN)=C(c1ccccc1)c1ccccc1,inactive
15,O=C(O)c1ccc(Cl)c(Cl)c1,inactive
16,CN(C)C(=O)C1(N2CCCCC2)CCN(CC[C@@]2(c3ccc(Cl)c(Cl)c3)CN(C(=O)c3ccccc3)CCO2)CC1,20.3 µM (active)
17,CSc1ccc(C(=O)c2[nH]c(=O)[nH]c2C)cc1,inactive
18,Cc1ccc2oc(CN(Cc3ccccc3)C(=O)Nc3c(F)cc(F)cc3F)c(-c3ccc(Cl)cc3)c2c1,inactive
19,C[n+]1cc2c3c(ccc2c2ccc4cc5c(cc4c21)OCO5)OCO3,0.92 µM (active)
20,CCCCCOc1ccccc1/C(=C\SC)n1ccnc1,inactive

row,SMILES,Potency
1,CC(C)(C)C(=O)OCOC(=O)C1N2C(=O)CC2S(=O)(=O)C1(C)C (stereo not given),inactive
2,CCCC/C=C/CCCCO,inactive
3,NNC(=O)c1cccc(C(=O)NN)c1,inactive
4,COc1cc(-c2nc(NC(=O)c3cc4cc(C)cc(C)c4n3CC(=O)O)sc2CCC2CCCCC2)c(OC)cc1Cl,14.1 µM (active)
5,Cc1cc(N)c(S(=O)(=O)O)cc1Cl,inactive
6,CC(=O)SC[C@@H](Cc1ccccc1)C(=O)NCC(=O)OCc1ccccc1,inactive
7,CNC(=O)c1ccccc1,inactive
8,CC(C)OC(=O)c1cc2c(OCC(O)CNC(C)(C)C)cccc2[nH]1 (stereo not given),inactive
9,CCN(Cc1cccnc1)C(=O)c1cccc(Cl)c1[C@]1(C)C(=O)N(Cc2ccc(OC)cc2OC)c2ccc(Cl)cc21,5.09 µM (active)
10,CCCCCCCCn1sc(Cl)c(Cl)c1=O,4.33 µM (active)
11,C1CCCC1,inactive
12,CCCCC(CC)CN=C(N)NC(N)=NCCCCCCN=C(N)NC(N)=NCC(CC)CCCC (stereo not given),9.44 µM (active)
13,Cc1cccc(CN2CCN(C(c3ccccc3)c3ccc(Cl)cc3)CC2)c1 (stereo not given),inactive
14,Cc1cccc(S(=O)(=O)O)c1C,inactive
15,Cc1cc(O)c(C(C)(C)C)cc1C(C)(C)C,54.5 µM (active)
16,O=C(Nc1cccc(C(F)(F)F)c1)c1cc(Br)cc(Br)c1O,10.9 µM (active)
17,CN(C/C=C/C#CC(C)(C)C)Cc1cccc2ccccc12,inactive
18,CCCCCCCC[P+](CCCCCCCC)(CCCCCCCC)CCCCCCCC,10.8 µM (active)
19,CC(C)(C)C1CCC(CC2=C(O)c3ccccc3C(=O)C2=O)CC1 (stereo not given),inactive
20,O=C(OCC(COC(=O)c1ccccc1)(COC(=O)c1ccccc1)COC(=O)c1ccccc1)c1ccccc1,inactive
